GRK2 aptamer HTS = inhibitors of human GRK2 displacing RNA aptamer | bead flow cytometry, FAM-aptamer displacement from GRK2 | inhibition of aptamer binding, % at 10 µM | P25098 | AID 488847 | 330,000 compounds, 0.59% hits;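 active = inhibition of aptamer binding above 40%, roughly 3 SD of noise, on plates passing a quality check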;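 note: median bead fluorescence of bound FAM aptamer so fluorescent compounds give negative values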
Target sequence (P25098 whole entry, looked up): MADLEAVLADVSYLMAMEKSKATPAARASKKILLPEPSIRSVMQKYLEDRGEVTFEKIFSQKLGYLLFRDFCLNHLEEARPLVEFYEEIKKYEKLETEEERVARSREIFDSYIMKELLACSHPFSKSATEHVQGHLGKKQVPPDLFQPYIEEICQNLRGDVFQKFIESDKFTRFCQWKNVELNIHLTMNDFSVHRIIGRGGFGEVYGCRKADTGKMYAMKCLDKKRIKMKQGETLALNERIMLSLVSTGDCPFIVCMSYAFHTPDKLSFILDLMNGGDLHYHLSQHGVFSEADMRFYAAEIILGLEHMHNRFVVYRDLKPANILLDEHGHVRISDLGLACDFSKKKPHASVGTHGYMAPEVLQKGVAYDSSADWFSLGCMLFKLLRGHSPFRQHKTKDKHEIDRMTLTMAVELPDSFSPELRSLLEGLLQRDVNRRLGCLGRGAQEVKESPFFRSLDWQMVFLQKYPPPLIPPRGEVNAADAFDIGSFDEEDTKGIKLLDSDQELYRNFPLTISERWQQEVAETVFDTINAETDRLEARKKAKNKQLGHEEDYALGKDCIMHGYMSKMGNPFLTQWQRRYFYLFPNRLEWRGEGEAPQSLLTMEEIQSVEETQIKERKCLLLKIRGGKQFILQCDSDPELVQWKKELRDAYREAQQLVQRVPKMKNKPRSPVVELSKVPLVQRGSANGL
CR mimetic SO = lowers age-related superoxide in aged yeast cells; 330,000 compounds, 0.18% hits; S. cerevisiae aged cells, superoxide DHE fluorescence; active compounds read low; superoxide response (% of plate mean), % at 10 µM;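 active = superoxide response under a set limit, about three screen SD below normal, cut at about 65% in these data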;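 note: yeast aged for seven days with compound at 30 °C before DHE staining; 100% = average MFI of all compound-treated wells on the plate with controls excluded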
Efflux pump inh = inhibitors of Candida antifungal efflux pumps expressed in yeast. inhibition, % at 10 µM. S. cerevisiae Candida pump triplex, Nile Red efflux. AID 485275. 330,000 compounds, 0.44% hits;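 active = plate passing quality check with inhibition over a set limit, or well fluorescence over plate mean plus 4 SD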;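 note: Nile Red retained in pooled yeast measured as flow cytometry median fluorescence; 0% = buffer negative control and 100% = Enniatin B positive control; higher means more Nile Red kept so more efflux inhibition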
ATG4B inhibitor = ATG4B (human) cysteine protease inhibition | ATG4B cleavage of LC3-PLA2, NBD-HPC fluorescence, 1 h | inhibition, % at 8.33 µM | AID 504462 | Q9Y4P1 | 340,000 compounds, 0.51% hits; in the data active = inhibition above about 40%
Yeast cmpd fluor = compound fluorescence in yeast efflux pump counter-screen; shares compounds with Efflux pump inh; S. cerevisiae AD/pABC3, flow cytometry; fluorescence ratio to DMSO, % at 10 µM; 1,700 compounds, 4% hits; AID 588517;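 active = fluorescence ratio to DMSO above its plate's cutoff, the plate mean ratio plus 5 SD, cut at about 210% in these data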;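 note: unstained yeast with no Nile Red so the signal is compound autofluorescence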
CaMdr1 efflux inh = Candida Mdr1 efflux pump inhibition. shares compounds with Efflux pump inh. S. cerevisiae AD/CaMDR1, Nile Red efflux, flow cytometry. inhibition, % at 10 µM. 1,700 compounds, 1% hits. AID 588518; in the data active = inhibition above about 26%;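 note: 0% = DMSO vehicle and 100% = reference inhibitor; higher means more Nile Red retained so more efflux inhibition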
Cdr2 pump inh = Candida Cdr2 efflux pump inhibition. shares compounds with Efflux pump inh. S. cerevisiae AD/CaCDR2, Nile Red retention, flow cytometry. Nile Red retention ratio vs DMSO, % at 10 µM. 1,700 compounds, 4% hits; in the data active = Nile Red retention ratio vs DMSO above about 190%;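 note: higher ratio means more blocking of Cdr2 efflux of the dye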
CaCdr1 efflux inh = inhibitors of Candida albicans Cdr1 efflux pump. inhibition, % at 10 µM. AID 588522. S. cerevisiae AD/CaCDR1, Nile Red efflux, flow cytometry. 1,700 compounds, 1% hits. shares compounds with Efflux pump inh;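 active = inhibition above the screen-wide mean plus twice its standard deviation, cut at about 32% in these data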
Starred values were filed as active, the others as inactive; · = no result given; + = active, no number. Shown are actives, neighbours in structure and some others; about 1.6% of the full set was active somewhere.

SMILES | GRK2 aptamer HTS | CR mimetic SO | Efflux pump inh | ATG4B inhibitor | Yeast cmpd fluor | CaMdr1 efflux inh | Cdr2 pump inh | CaCdr1 efflux inh
Cc1ccccc1N1CCN(Cc2ccc(Br)o2)CC1 | 1.0 | 103.6 | -0.1 | 18.1 | · | · | · | ·
COc1cc(/C=C/C(=O)OCC(=O)NCC2CCCO2)ccc1OCC#N (configuration not stated) | 0.0 | 107.5 | 6.5* | 5.2 | 97.8 | -0.2 | 89.9 | 0.0
CCc1ccc(-c2cc(C(=O)Nc3ccc(S(=O)(=O)NC(C)=O)cc3)c3ccccc3n2)cc1 | 2.0 | 96.1 | -0.1 | -1.4 | 104.0 | -0.1 | 96.5 | 0.1
Cc1cc(C)cc(NC(=O)c2ccc(NC3=NC4CS(=O)(=O)CC4S3)cc2)c1 (configuration not stated) | 2.0 | 106.7 | 0.9* | -12.0 | 83.3 | -0.2 | 95.4 | -0.3
COc1ccc(NC(=O)CSc2nnc(Cc3cccn3C)n2CCc2ccccc2)c(OC)c1 | 1.0 | 95.8 | 6.7* | 25.7 | 79.0 | -0.1 | 91.1 | -0.5
O=C(CN(c1ccccc1)S(=O)(=O)c1ccccc1[N+](=O)[O-])Nc1ccccc1C(=O)N1CCOCC1 | 0.0 | 100.5 | 0.4 | 0.3 | · | · | · | ·
Cc1cccc(NC(=O)C2c3ccccc3Oc3ccccc32)n1 | 2.0 | 116.4 | 0.0 | -0.4 | · | · | · | ·
CCOC(=O)c1cnn(-c2nc(CC)nc3sc4c(c23)CCC4)c1N | 7.0 | 80.3 | 0.0 | -3.4 | · | · | · | ·
CC1(C)Cc2c(sc(NC(=O)COc3ccc(Cl)cc3Cl)c2C(N)=O)C(C)(C)N1 | 2.0 | 105.9 | 0.6* | -0.3 | 102.2 | -0.2 | 110.3 | -0.1
CC(C)CC1COC(=O)N1 (configuration not stated) | 1.0 | 93.5 | -0.1 | 1.6 | · | · | · | ·
COc1ccc(OC)c(S(=O)(=O)Nc2ccc(O)c(Sc3ncn[nH]3)c2)c1 | 5.0 | 92.0 | -0.4 | 6.0 | 96.1 | -0.2 | 93.2 | -0.1
Cc1ccc(/C(C#N)=C\c2ccc(N3CCOCC3)o2)cc1 | 2.0 | 95.2 | 0.0 | -11.6 | · | · | · | ·
CCOc1ccc(NC(=O)CSc2ncn[nH]2)c([N+](=O)[O-])c1 | 0.0 | 125.4 | 18.0* | 2.9 | 98.2 | -0.5 | 85.2 | -0.1
Cc1ccc(C(=O)NCCc2ccc(S(=O)(=O)N3CCCC3)cc2)cc1 | 1.0 | 100.9 | 0.0 | -2.4 | · | · | · | ·
Cc1c(C(=O)/C=C/N(C)C)nnn1-c1ccc(Cl)cc1C#N | 1.0 | 98.2 | -0.1 | 0.7 | · | · | · | ·
C#CC[N+](C)(C)CCCCCCCCCCCC | 0.0 | 118.3 | 1.0* | 19.5 | 100.0 | -0.3 | 494.5* | -0.1
COc1ccc(-c2cn[nH]c2-c2ccc(OCc3ccc([N+](=O)[O-])cc3)cc2O)cc1OC | 2.0 | 81.6 | -0.1 | -2.4 | · | · | · | ·
CCOc1cc(/C=C2\SC(=Nc3ccccc3)N(c3ccccc3)C2=O)ccc1OCC(=O)O | 0.0 | 95.0 | 6.4* | 30.2 | 98.6 | -0.3 | 88.8 | -0.3
Cc1ccc(C)c2[nH]c(=O)c(CN(Cc3ccco3)C(=S)NCC3CCCO3)cc12 (configuration not stated) | 0.0 | 120.6 | -0.1 | -13.6 | · | · | · | ·
COc1ccc2c(C(=O)NCc3ccc4c(c3)OCO4)c(-c3ccc(S(C)(=O)=O)cc3)sc2c1 | 2.0 | 86.0 | 0.1 | -5.2 | · | · | · | ·
CC(=O)c1cccc(NC(=O)C2CC(=O)N(c3ccc4c(c3)OCCO4)C2)c1 (configuration not stated) | 0.0 | 101.4 | 0.0 | -3.9 | · | · | · | ·
CN1CCN(C(=O)/C(=C\c2cccs2)NC(=O)c2ccco2)CC1 | 0.0 | 67.5 | 9.7* | -5.7 | 101.8 | -0.1 | 103.6 | 0.1
Cc1ccc(C)c(S(=O)(=O)Nc2ccc(O)c(Sc3ncn[nH]3)c2)c1 | 1.0 | 95.1 | 0.2 | -4.1 | 105.0 | -0.4 | 97.2 | -0.1
O=C(Cn1cncn1)N/N=C/c1ccc(Cl)cc1 | 0.0 | 97.7 | 9.7* | -3.6 | 95.0 | -0.2 | 91.4 | -0.1
O=C(CNC(=O)C1COc2ccccc2O1)N/N=C\c1cccc(O)c1 (configuration not stated) | 0.0 | 103.2 | 7.6* | 6.0 | 88.5 | -0.4 | 87.3 | -0.1
SMILES | GRK2 aptamer HTS | CR mimetic SO | Efflux pump inh | ATG4B inhibitor | Yeast cmpd fluor | CaMdr1 efflux inh | Cdr2 pump inh | CaCdr1 efflux inh
Cc1cccc(NS(=O)(=O)c2ccccc2)n1 | 3.0 | 116.7 | 0.0 | -8.3 | · | · | · | ·
COc1cccc(NC(=O)NCCC2=CCCCC2)c1 | 5.0 | 86.7 | -0.1 | 7.4 | · | · | · | ·
O=C1OCCN1C(=O)[C@H]1[C@H](c2ccc(F)cc2)C(c2cccc(Cl)c2)=NN1c1ccccc1 | 1.0 | 126.3 | 1.4* | -2.2 | 110.0 | 0.0 | 97.5 | 0.0
N#C/C(=C\c1ccc([N+](=O)[O-])o1)c1nc2ccccc2[nH]1 | 0.0 | 108.0 | 5.1* | 3.1 | + | 3.7 | 477.7* | 2.4
CCC(C)NC(=O)c1ccc(CSc2nc3ccncc3n2Cc2ccc(F)cc2)cc1 (configuration not stated) | 1.0 | 92.3 | 0.0 | -2.3 | 109.7 | 0.0 | 92.2 | 0.0
C/C=C(/C)C(=O)Nc1cccc(C2=NOC3(C2)C[C@@H](C(N)=O)N(C(=O)CC(c2ccccc2)c2ccccc2)C3)c1 (some centres not stated) | 7.0 | 91.4 | -0.1 | -19.9 | · | · | · | ·
CCCOc1cccc(C(=O)N/N=C/c2ccoc2)c1 | 4.0 | 91.3 | -0.1 | 4.7 | · | · | · | ·
O=C(CCN1CCCCCC1)Nc1ccc2c(c1)OCCO2 | 0.0 | 97.6 | 0.6* | 1.1 | 101.4 | 0.0 | 103.9 | -0.1
CN(C)S(=O)(=O)N1CCc2ccccc21 | 1.0 | 106.1 | 0.0 | -11.4 | · | · | · | ·
O=C(CNC(=O)c1nn(Cc2ccccc2)c(=O)c2ccccc12)Nc1ccc(F)c(F)c1F | 2.0 | 93.0 | 0.9* | 3.1 | 101.1 | -0.2 | 108.3 | 0.3
Cc1cc(C)c(NC(=O)CSc2nnc(-c3ccncc3)n2Cc2ccco2)c(Cl)c1 | 3.0 | 112.0 | 1.3* | -10.2 | 92.1 | -0.2 | 100.1 | 0.0
CCc1ccc(C2C(C(=O)O)c3ccccc3C(=O)N2C)cc1 (configuration not stated) | 1.0 | 97.7 | 1.9* | -4.6 | 104.6 | -0.1 | 99.7 | 0.0
Cc1ccc(C(=O)NCC(=O)OCc2csc(-c3ccccc3)n2)cc1 | 5.0 | 88.7 | 6.8* | -12.1 | 109.0 | -0.3 | 110.3 | 0.0
Cc1ccc(-n2c(SCC(=O)Nc3cc(C)on3)nc3ccccc3c2=O)cc1 | 0.0 | 102.6 | -0.2 | 12.2 | · | · | · | ·
Cc1nc2ccc(NC(=O)Cc3ccc4c(c3)OCCO4)cc2s1 | 0.0 | 91.9 | 8.2* | -4.4 | 118.6 | 0.1 | 108.1 | 0.0
O=C1NCCN(Cc2ccoc2)C1CC(=O)N(CCO)Cc1ccccc1 (configuration not stated) | 2.0 | 126.6 | 0.1 | -10.9 | · | · | · | ·
CCN1CCN(c2cc(SC(C)C)nc(-c3ccc(OC)cc3)n2)CC1 | · | · | · | -4.8 | 105.7 | -0.2 | 103.8 | -0.1
